# Reference: article PMC5540273 (PLoS ONE, 2017)
# Tests used:
# Conditions in all cases: concentration: 1 μM, replicates: in singlicate; n = 1
# TNIK = system: TNIK
# TNK1 = system: TNK1
# TNK2 = system: TNK2
# TNNI3K = system: TNNI3K
# TRKA = system: T1, TRKA
# T1 construct: gene NTRK1
# TRKB = system: TRKB
# TRKC = system: T2, TRKC
# T2 construct: gene NTRK3
# TRPM6 = system: TRPM6
# TSSK1B = system: TSSK1B
# TSSK3 = system: TSSK3
# TTK = system: TTK
# TXK = system: TXK
# [1] = system: TYK2(JH1domain-catalytic)
# [2] = system: TYK2(JH2domain-pseudokinase)
# TYRO3 = system: TYRO3
# ULK1 = system: ULK1
# ULK2 = system: ULK2
# ULK3 = system: ULK3
# VEGFR2 = system: T3, VEGFR2
# T3 construct: gene KDR
# VPS34 = system: T4, VPS34
# T4 construct: gene PIK3C3
# 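Further: KINOMEscan kinase panel screen.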
Structure (SMILES),%Inh (TNIK) [%],%Inh (TNK1) [%],%Inh (TNK2) [%],%Inh (TNNI3K) [%],%Inh (TRKA) [%],%Inh (TRKB) [%],%Inh (TRKC) [%],%Inh (TRPM6) [%],%Inh (TSSK1B) [%],%Inh (TSSK3) [%],%Inh (TTK) [%],%Inh (TXK) [%],%Inh [1] [%],%Inh [2] [%],%Inh (TYRO3) [%],%Inh (ULK1) [%],%Inh (ULK2) [%],%Inh (ULK3) [%],%Inh (VEGFR2) [%],%Inh (VPS34) [%]
Cn1cncc1-c1ccc2ncnc(Nc3ccc(OCc4ccccc4)cc3)c2c1 [GW320571],0,0,29,23,45,0,0,0,29,16,19,34,29,0,3,25,0,14,0,23
Cc1cc(NCC(c2ccccc2)c2ccccc2)nc(NCc2ccc(C(F)(F)F)cc2)n1 [GW497681],0,0,0,0,0,14,7,0,0,4,0,0,9,23,0,0,0,0,0,0
Cn1ccc2ncnc(Oc3cccc(C(=O)Nc4ccccc4)c3)c21,16,3,9,1,21,0,0,0,9,0,0,0,0,0,0,0,6,9,59,11
CC(C)(C)c1ccc(C(=O)Nc2cn3cc(Cl)ccc3n2)cc1,4,30,2,0,0,0,0,0,0,0,0,0,0,0,9,0,0,10,12,13
Cl.Oc1ccc(-c2nc(-c3ccccc3)[nH]c2-c2ccncc2)cc1 [SB-428218],0,0,10,0,0,63,64,0,0,0,0,8,100,67,0,8,0,6,0,0
O=C(Nc1ccccc1)Nc1cccc(Oc2ccc3nccn3n2)c1,7,23,0,0,0,0,27,0,0,0,0,0,14,1,11,0,0,0,,0
CN1C(=O)C(Nc2ccc(Cl)c(C(=O)O)c2)=C(c2ccc(Cl)cc2)C1=O [SB-404290],13,13,0,0,0,0,22,10,0,0,22,0,0,0,0,2,2,24,6,28
COc1cc2nccc(Nc3ccc(NC(=O)c4ccc(C)cc4)c(O)c3)c2cc1OC.Cl [GW440132],0,26,48,4,36,0,0,5,3,18,0,10,0,1,0,21,0,7,0,14
O=C(Nc1n[nH]c2nc(-c3nccs3)c(Br)cc12)C1CC1 [SB-742251],0,0,16,4,59,62,66,0,0,15,0,0,36,77,0,21,7,0,0,0
O=c1cc(N2CCOCC2)nc2n(Cc3cccc(Cl)c3Cl)ccn12 [GSK2286295],0,8,12,13,0,0,0,25,0,47,0,19,4,0,0,12,0,0,0,97
O=C(Nc1ccc2c(c1)OCO2)NC1CCN(c2ccnc(Nc3ccc(F)cc3)n2)C1 (stereo not drawn) [GSK1379724],0,16,10,0,0,19,57,8,0,18,26,43,9,33,0,9,0,16,0,0
